In PubChem BioAssay AID488969 (Vanderbilt High Throughput Screening Facility, 2010):
In all, about 110,000 compounds were measured (“z-score”: median about -0.1, highest 2% from about 2 on). This excerpt belongs to a sample that is enriched for the highest values. The source made the active and inactive calls.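 Rule for the calls: active = z-score in the third read window above 3 or below -3; inactive = the rest.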

These compounds were tested against Metabotropic glutamate receptor 8 (Rattus norvegicus) (UniProt P70579) (assay: rat mGluR8 modulators via GIRK flux, primary screen, cell-based, thallium flux, HTS (AID 488969)). Details: HEK293 rat mGluR8, GIRK (G protein-gated inwardly rectifying potassium channel) thallium flux, FluoZin2; at 10 µM; stronger effect = higher value; submaximal glutamate (EC20) added with thallium.
Metabotropic glutamate receptor 8 (Rattus norvegicus), sequence (P70579 whole entry, looked up): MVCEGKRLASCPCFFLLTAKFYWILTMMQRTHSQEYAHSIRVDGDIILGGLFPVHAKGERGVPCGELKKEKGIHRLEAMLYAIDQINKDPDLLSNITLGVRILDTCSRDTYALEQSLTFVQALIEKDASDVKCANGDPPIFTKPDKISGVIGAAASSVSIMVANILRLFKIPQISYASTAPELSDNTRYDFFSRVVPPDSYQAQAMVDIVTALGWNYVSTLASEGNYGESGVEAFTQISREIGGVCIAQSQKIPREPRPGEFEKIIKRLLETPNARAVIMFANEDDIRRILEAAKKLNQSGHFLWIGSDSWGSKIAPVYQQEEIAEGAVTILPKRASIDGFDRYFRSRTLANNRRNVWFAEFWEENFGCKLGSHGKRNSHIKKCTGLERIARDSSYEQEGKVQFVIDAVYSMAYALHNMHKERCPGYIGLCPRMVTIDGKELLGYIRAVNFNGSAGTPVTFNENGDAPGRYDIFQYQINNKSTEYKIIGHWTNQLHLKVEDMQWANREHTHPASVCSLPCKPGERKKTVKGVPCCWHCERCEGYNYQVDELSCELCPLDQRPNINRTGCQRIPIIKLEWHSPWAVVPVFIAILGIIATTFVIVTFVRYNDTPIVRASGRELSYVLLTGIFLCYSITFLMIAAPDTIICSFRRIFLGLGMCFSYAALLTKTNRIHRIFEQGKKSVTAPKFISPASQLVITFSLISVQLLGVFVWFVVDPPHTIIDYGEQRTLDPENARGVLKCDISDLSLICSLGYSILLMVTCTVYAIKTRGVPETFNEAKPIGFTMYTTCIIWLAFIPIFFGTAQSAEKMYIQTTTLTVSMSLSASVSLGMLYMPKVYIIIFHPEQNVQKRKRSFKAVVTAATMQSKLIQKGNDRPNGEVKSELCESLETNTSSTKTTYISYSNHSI

Compared with `O=C(CN(c1ccc(Cl)cc1)S(=O)(=O)c1ccccc1)N1CCN(c2ccccc2)CC1`, `COc1ccc(S(=O)(=O)N(CC(=O)N2CCN(c3ccccc3)CC2)c2ccccc2)cc1` is higher in z-score: -0.37 for the first, 2.25 for the second.

Going from `COc1ccc(N2CCN(C(=O)CN(c3ccccc3)S(=O)(=O)c3ccc(OC)cc3)CC2)cc1` to `COC(=O)/C=C/C(=O)N1CCN(c2ccccc2)CC1`, the z-score falls from -0.0102 to -0.0929.

First: COc1ccc(/C=C2/SC(=O)N(CC(O)Cn3c4ccccc4c4ccccc43)C2=O)cc1 (configuration not stated)
Second: COC(=O)c1ccc(C(C(=O)NCc2ccccc2)N(Cc2ccco2)C(=O)c2cnccn2)cc1 (configuration not stated)
The z-score of the first is lower: -0.167 for the first, 0.053 for the second.

First: Cc1cc(=O)[nH]c(N/N=C/c2cccs2)n1
Second: CCOC(=O)Cc1csc(NC(=O)c2cccc(OC)c2)n1
The z-score of the first is lower: -0.0197 for the first, 0.0443 for the second.

First: O=C1CC(C(=O)Nc2ccc(Br)cc2)C2(CCCC2)O1 (configuration not stated)
Second: O=C1CC(C(=O)Nc2ccccc2)C2(CCCC2)O1 (configuration not stated)
The z-score of the first is higher: 2.34 for the first, -0.154 for the second.

Compared with `O=C1CC(C(=O)Nc2ccccc2)C2(CCCCC2)O1` (configuration not stated), `O=C(CN1CCOCC1)Nc1ccccc1C(=O)O` is higher in z-score: -0.333 for the first, -0.257 for the second.

Compared with `CC1CCCCC12NC(=O)N(CC(=O)Nc1sc3c(c1C(N)=O)CCC3)C2=O` (configuration not stated), `O=C(Cn1c(=O)[nH]c2ccsc2c1=O)NC1CCCCC1` is lower in z-score: 0.0207 for the first, -0.236 for the second.

First: CC(C)C1Oc2ccccc2N(CC(=O)NCCCN2C(C)CCCC2C)C1=O (configuration not stated)
Second: COC(=O)C1=C(C)N(CCc2ccccc2)C(=O)C1
The z-score of the first is higher: 0.132 for the first, -0.0388 for the second.

Going from `CCC(C)(C)NC(=O)C(c1ccc(F)cc1)N(Cc1ccco1)C(=O)c1snc(C(N)=O)c1N` (configuration not stated) to `NC(=O)c1ccsc1NC(=O)CSc1nc2ccccc2c(=O)n1CCCO`, the z-score falls from -0.00804 to -0.109.

Compared with `COc1cc(OC)c(-c2cc(C(=O)O)ccc2OC)c(OC)c1`, `COC(=O)C1=C(C)N(Cc2ccc(OC)cc2)C(=O)C1` is higher in z-score: -0.305 for the first, -0.151 for the second.

Going from `N/C(COc1cccc(C(F)(F)F)c1)=N\NC(=O)c1cccnc1Oc1ccccc1` to `O=C(COC(=O)c1cccc([N+](=O)[O-])c1)NCc1ccc2c(c1)OCO2`, the z-score rises from -0.285 to -0.0402.

Going from `COc1ccc(-c2nnn(CCc3nn[nH]n3)n2)cc1` to `COC(=O)C1=C(C)N(CCc2ccc(OC)cc2)C(=O)C1`, the z-score rises from -0.103 to 2.28.

Compared with `O=C(Nc1ccc(Br)cc1F)C1CCCO1` (configuration not stated), `CC1CCC(NC(=O)Cn2c(=O)[nH]c3ccsc3c2=O)CC1` (configuration not stated) is lower in z-score: -0.0425 for the first, -0.274 for the second.

Going from `CCc1cc(C(=O)OC)c(NC(=O)CCC(=O)O)s1` to `Clc1ccc(-c2nnc3c4ccccc4nc(N4CCOCC4)n23)cc1Cl`, the z-score falls from -0.105 to -0.168.

Work on `Fc1ccccc1-c1nnc2c3ccccc3nc(N3CCOCC3)n12` yielded a z-score of -0.0489.

For `CCC(C)(C)NC(=O)C(c1ccc(F)cc1)N(Cc1ccco1)C(=O)c1cnccn1` (configuration not stated), the z-score was 3.05 (active).
`O=C(Cn1c(=O)[nH]c2ccsc2c1=O)NC1CCCCCC1` was tested, and the z-score was 8.37 (active).
`Brc1ccc(-c2nnc3c4ccccc4nc(N4CCOCC4)n23)cc1` was tested, and the z-score was 4.42 (active).
